This is one part of a sample in which hits are shown more often than they occur.
DUX4 txn inh: inhibitors of DUX4-driven ZSCAN4 reporter expression, primary screen, 293T cells, Gaussia and Italica luciferase; 37,000 compounds, 0.8% hits; activity change, negative = inhibition, % (test concentration not listed); 293T-iDUX4 ZSCAN4-Gaussia luciferase reporter, 24 h; hits give low values;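 active means mean inhibition of at least 10% in the main channel, exceeding the control channel by a set limit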
A number is an active result; n = inactive; ! = repeats disagree.

SMILES	DUX4 txn inh
Cc1ccccc1-c1ccc([C@@H]2[C@H]3CN(C(=O)Nc4cccc(F)c4)CCCCN3[C@H]2CO)cc1	-43.5
CC(=O)N1CC2(C1)[C@H](c1ccc(-c3ccccc3C)cc1)[C@@H](CO)N2C(C)=O	n
O=C(C[C@H]1C=C[C@@H](NC(=O)c2ccccn2)[C@H](CO)O1)NCc1cccc(F)c1	n
O=C(C[C@@H]1C[C@H]2c3cc(NC(=O)NC4CCCC4)ccc3O[C@H]2[C@@H](CO)O1)NCC1CC1	n
Cc1ccc(S(=O)(=O)N(C)C[C@H]2OCCCC[C@H](C)Oc3ccc(NC(=O)C4CCCCC4)cc3C(=O)N([C@@H](C)CO)C[C@@H]2C)cc1	n
COc1ccc(NC(=O)N2CCCCN3[C@H](CO)[C@@H](c4ccc(C#CCC(C)C)cc4)[C@@H]3C2)cc1	-17.3
COc1ccc2c3c([nH]c2c1)[C@H](CO)N(C(C)=O)CC31CCN(Cc2ccccc2Cl)CC1	n
Cc1cccc(-c2ccc(C3[C@@H]4CN(C(=O)Nc5ccccc5)C[C@H]3N4)cc2)c1 (some centres not stated)	n
CS(=O)(=O)N1[C@H](C#N)[C@@H](c2ccc(/C=C/c3ccccc3)cc2)[C@H]1CO	n
CCCC#Cc1ccc([C@H]2[C@@H](CO)N3CCCCN(Cc4ccncc4)C[C@@H]23)cc1	n
CC(=O)N1CC(=O)N2[C@@H](CO)[C@H](c3ccc(C#Cc4cccnc4)cc3)[C@@H]2C1	n
COc1ccc2c3c(n(C)c2c1)[C@@H](CO)N(S(C)(=O)=O)CC31CCN(CC2CCCCC2)CC1	-21
O=C(Cc1ccccc1)N1CC[C@H]2[C@H](CO)Nc3ccc(C#Cc4ccccc4)cc3[C@H]21	n
COc1ccc2c3c([nH]c2c1)[C@@H](CO)N(C(=O)c1ccc(F)cc1)CC31CCN(C(=O)NC(C)C)CC1	-16
O=C(C[C@@H]1C[C@@H]2c3cc(NC(=O)Cc4ccncc4)ccc3O[C@@H]2[C@H](CO)O1)NCc1cc(F)ccc1F	n
Cc1ccccc1S(=O)(=O)N1C[C@@H]2N[C@H](C1)C2c1ccc(-c2ccc(C#N)cc2)cc1 (some centres not stated)	-68.8!
COCC#Cc1ccc([C@@H]2[C@H](CO)N3CCCCN(Cc4ccncc4)C[C@@H]23)cc1	n
COC(=O)c1ccc(CN2CC(=O)N3[C@H](CO)[C@H](c4ccc(-c5cccnc5)cc4)[C@H]3C2)cc1	n
C[C@@H](O)C#Cc1ccc([C@@H]2[C@H](CO)N3CCCCN(C(=O)Nc4ccccc4)C[C@@H]23)cc1	n
CS(=O)(=O)N1[C@@H]2c3ccc(-c4cccc(F)c4)c(=O)n3C[C@@H]2[C@@H](CO)[C@@H]1C(=O)NC1CCC1	n
O=C(NCCc1ccccc1)[C@H]1[C@H](CO)[C@H]2Cn3c(cccc3=O)[C@@H]1N2C(=O)C1CCC1	n
COc1ccc(NC(=O)N2CCCCN3[C@H](C2)[C@H](c2ccc(C#CCC(C)C)cc2)[C@@H]3CO)cc1	n
C[C@H](CO)N1C[C@H](C)[C@@H](CN(C)Cc2cccc(C(=O)O)c2)OCc2ccccc2-c2c(n(C)c3ccccc23)C1=O	n
COc1ccc(C#Cc2ccc([C@H]3[C@H](CO)N4CCCCN(C)C[C@@H]34)cc2)cc1	-26.2
C[C@@H]1CN([C@@H](C)CO)C(=O)c2cccc(NC(=O)c3ccncc3)c2O[C@H]1CN(C)CC1CCCCC1	n
SMILES	DUX4 txn inh
COc1ccc2c3c([nH]c2c1)[C@@H](CO)N(C(=O)c1ccncc1)CC31CCN(C(=O)NC(C)C)CC1	n
C[C@@H]1CN([C@@H](C)CO)C(=O)c2ccccc2-c2ccccc2CO[C@@H]1CN(C)Cc1ccc(O)cc1	n
CC[C@@H]1C/C=C\C[C@H](c2ccc(F)cc2)NC(=O)CCC(=O)N1	n
CCCNC(=O)N1[C@H](CO)[C@@H]2c3ccccc3N(C(=O)c3ccccc3)C[C@@H]21	n
CN(C)CC(=O)N1[C@H](CO)[C@H](c2ccccc2)C12CN(C(=O)c1cccc(F)c1)C2	n
C[C@@H]1CN([C@@H](C)CO)C(=O)c2cc(NC(=O)c3ccncc3)ccc2O[C@@H]1CN(C)Cc1ccc(Oc2ccccc2)cc1	n
CC[C@H]1CC=CC[C@H](C)Oc2ccccc2C(=O)N(C)[C@@H](C(C)C)C(=O)N1 (mixture of isomers)	n
CC(=O)N1CC[C@@H]2[C@@H](CO)Nc3ccc(-c4cccc(F)c4)cc3[C@@H]21	n
CO[C@H]1CN(C)C(=O)c2ccc(NC(=O)Cc3ccccc3)cc2OC[C@@H](C)N(CC2CC2)C[C@H]1C	n
COc1ccccc1-c1ccc2n(c1=O)C[C@@H]1[C@@H](CO)[C@H](C(=O)NC3CCC3)N(C(=O)NC(C)C)[C@H]21	n
N#Cc1cccc(-c2ccc(C3[C@@H]4CN(C(=O)C5CCOCC5)C[C@H]3N4)cc2)c1 (some centres not stated)	n
COC(=O)[C@H]1[C@H](CO)[C@H]2Cn3c(ccc(-c4ccncc4)c3=O)[C@H]2N1CC1CCCC1	n
COc1ccc(C#Cc2ccc([C@@H]3[C@@H](CO)N4CCCCN(Cc5ccccc5F)C[C@H]34)cc2)cc1	-19
C[C@H]1CCCCO[C@H](CN(C)C(=O)Cc2ccccc2)[C@@H](C)CN([C@@H](C)CO)C(=O)c2cc(N(C)C)ccc2O1	n
COc1ccc(C#Cc2ccc([C@@H]3[C@H](CO)N4CCCCN(Cc5ccncc5)C[C@@H]34)cc2)cc1	n
COc1cccc(S(=O)(=O)N2C[C@@H]3N[C@H](C2)C3c2ccc(-c3ccccc3C)cc2)c1 (some centres not stated)	-35.6!
CCCNC(=O)N1CC2(CN(C(C)=O)C2)c2c(n(C)c3cc(OC)ccc23)[C@@H]1CO	n
Cc1ccccc1S(=O)(=O)N1C[C@@H]2N[C@H](C1)C2c1ccc(/C=C/c2ccccc2)cc1 (some centres not stated)	-37.2
COc1ccccc1NC(=O)N1CC(=O)N2[C@H](CO)[C@@H](c3ccc(C#CCC(C)C)cc3)[C@H]2C1	n
CN(C)CC(=O)Nc1ccc2c(c1)[C@@H]1C[C@H](CC(=O)NCc3ccc(-c4ccccc4)cc3)O[C@H](CO)[C@@H]1O2	n
O=C(Cc1ccccc1)N1CC[C@@H]2[C@H](CO)Nc3ccc(C#Cc4cccc(F)c4)cc3[C@@H]21	-19
O=C(Nc1ccccc1)N1C[C@@H]2[C@H](c3ccccc31)[C@@H](CO)N2C(=O)c1ccncc1	n
CC(C)NC(=O)N(C)C[C@H]1OCc2ccccc2-c2ccccc2C(=O)N([C@H](C)CO)C[C@@H]1C	n
O=C(Nc1ccccc1F)N1CCCCN2[C@@H](CO)[C@H](c3ccc(C#Cc4cccnc4)cc3)[C@@H]2C1	n
O=C(c1ccncc1)N1C[C@@H]2N[C@H](C1)C2c1ccc(-c2ccncc2)cc1 (some centres not stated)	n
O=S(=O)(c1ccccc1F)N1[C@@H]2CNC[C@H]1C2c1ccc(-c2cccc(F)c2)cc1 (some centres not stated)	n
CN(C)CC(=O)Nc1ccc2c(c1)[C@@H]1C[C@@H](CC(=O)N3CCCCC3)O[C@H](CO)[C@@H]1O2	n
CCCN(C)C[C@@H]1Oc2cc(-c3ccc(F)cc3)ccc2S(=O)(=O)N([C@H](C)CO)C[C@@H]1C	n
COc1ccccc1CN1[C@@H](CO)[C@@H](c2ccccc2)C12CN(C(C)=O)C2	n
COc1ccc2c3c(n(C)c2c1)[C@@H](CO)N(CC1CC1)CC31CCN(C(=O)CC2CC2)CC1	n
